Experimental data taken from PubChem BioAssay (NCI).
The panel holds about 79,000 compounds, 15% with a hit somewhere; the sample as a whole holds those more often. A number with no mark means an inactive call. Active and inactive are the calls of the source. Cut-off read from the data, not from the text of the source: active = growth inhibition above about 70%; inactive = the rest.

What was measured:
[1] = NCI Yeast Anticancer Drug Screen. Data for the rad50 strain (AID 155);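 note: 0% = growth of vehicle-only cultures of the same strain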; details: S. cerevisiae rad50 strain growth inhibition; at 50.0 µM; hits give high values
In short: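 Cells are treated with compound, grown, and their growth is then scored against vehicle-only cultures of the same repair-deficient yeast strain.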

[2] = NCI Yeast Anticancer Drug Screen. Data for the mec2-1 strain (AID 157); details: S. cerevisiae mec2-1 strain, at 50.0 µM, hits give high values
In short: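 Compounds were applied to mec2-1 yeast cells. Their growth was then compared with that of vehicle-treated cultures to give growth inhibition.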

[3] = NCI Yeast Anticancer Drug Screen. Data for the sgs1 mgt1 strain (AID 161);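 note: 0% = growth of cultures given vehicle only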; details: S. cerevisiae sgs1 mgt1 strain, at 50.0 µM, hits give high values
In short: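 This yeast growth screen uses a strain with defined DNA-repair lesions; compound-treated growth is compared with vehicle-treated growth.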

[4] = NCI Yeast Anticancer Drug Screen. Data for the cln2 rad14 strain (AID 165);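 note: 0% = growth equal to vehicle treated cultures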; details: S. cerevisiae cln2 rad14 strain, at 50.0 µM, hits give high values
In short: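 Strain: cln2 rad14 yeast, altered in cell cycle control and DNA damage repair. Read-out: growth inhibition vs vehicle.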

[5] = NCI Yeast Anticancer Drug Screen. Data for the bub3 strain (AID 167); details: S. cerevisiae bub3 mutant strain, at 50.0 µM, hits give high values
In short: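 Part of a panel of yeast mutants defective in DNA damage repair or cell cycle regulation. Each strain is grown with compound, and inhibition is calculated relative to solvent-treated cultures.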

[6] = NCI Yeast Anticancer Drug Screen. Data for the mlh1 rad18 strain (AID 175); details: S. cerevisiae mlh1 rad18 strain growth inhibition; at 50.0 µM; hits give high values
In short: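 A repair-deficient yeast strain is exposed to test compound, and growth is scored relative to vehicle-treated controls.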

SMILES | growth inhibition [1] | growth inhibition [2] | growth inhibition [3] | growth inhibition [4] | growth inhibition [5] | growth inhibition [6]
CCC(c1ccc2oc(C)cc2c1)C(CC)c1ccc2oc(C)cc2c1 (stereo not drawn) | -15.4% | -4.9% | -3.45% | 13.2% | 45% | -23.2%
CN(C)S(=O)(=O)C(c1ccccc1)C(O)(c1ccccc1)c1ccc(Cl)cc1 (stereo not drawn) | 72.1% (active) | 45.5% | 54.1% | 22.9% | 16.8% | 57%
CC(C)(C)c1ccc(-c2cc3nc(-c4ccccc4)cc(=O)n3[nH]2)cc1 | -8.05% | -30.3% | 10.5% | 5.9% | 10.8% | -0.55%
CCCCC(=O)Nc1ccc(Cl)cc1 | 18.2% | 7.8% | 6.5% | 8.2% | -19.9% | 11.7%
OCC(O)C(O)C(O)C(SCc1ccccc1)SCc1ccccc1 (stereo not drawn) | 3.9% | -7.85% | -20.4% | -4.8% | -6.2% | -12.6%
NC(=O)/C(=C\c1ccncc1)c1cccc2ccccc12 | -0.55% | -5.1% | -41.1% | -3.35% | -44% | -7.05%
CCCC1=NCCO1 | -10.9% | -26.6% | -6.65% | 0.45% | -6.95% | -13.7%
S=C1N(c2ccccc2)CCN1c1ccccc1 | -15.2% | -14.9% | -21.9% | -17.2% | -18.9% | -2.65%
NC(=S)Nc1c(Cl)cc(Cl)cc1Cl | 44% | -8.9% | 33.4% | 8.6% | 17.3% | 12.3%
CN1C(CC(=O)c2ccccc2)CCCC1CC(O)c1ccccc1 (stereo not drawn) | 13.9% | 2.25% | 25.4% | 40.4% | -2.4% | 36.1%
Nc1ccc(O)c(N=Nc2ccc(S(N)(=O)=O)cc2)c1 | 6% | 0.1% | 13.6% | -1.1% | 18.1% | 10.1%
COc1ccc(C=O)c(NC(=O)C(C)(C)C)c1 | 37.4% | 23.9% | 9.8% | 1.7% | 23.2% | -13.7%
O=C1c2cc([N+](=O)[O-])sc2C(=O)c2ccsc21 | 88.6% (active) | 89.3% (active) | 91.2% (active) | 90.2% (active) | 91.1% (active) | 90.7% (active)
CCCC(=O)C(C)C(=O)CC (stereo not drawn) | -52.1% | -26.9% | -15.7% | 4.3% | -6.8% | 0.5%
CC1=NN(C(=O)c2ccc(Cl)cc2)C(=O)C1N=Nc1ccc(S(=O)(=O)Nc2ccccn2)cc1 (stereo not drawn) | -0.85% | 16.8% | 14.7% | 20.2% | -10.6% | 30.7%
O=C1OC(c2ccc(Cl)cc2)=C/C1=C/c1ccccn1 | -1.4% | 10% | 5.2% | -34% | 4.55% | 11.3%
CCOC(=O)c1c(O)nc2sc3ccccc3n2c1=O | 19% | 12.7% | 6.7% | -1.75% | 13.6% | 41.4%
CCc1nnc(CC)n1N1C(=O)CCC1=O | 24.1% | 28.1% | 26.2% | 11.1% | 24.8% | 21.7%
CCOC(=O)/C(C#N)=C/c1ccc(-c2cc(C(F)(F)F)cc(C(F)(F)F)c2)o1 | -17.9% | -7% | -8% | -15.4% | -2.5% | -0.8%

SMILES | growth inhibition [1] | growth inhibition [2] | growth inhibition [3] | growth inhibition [4] | growth inhibition [5] | growth inhibition [6]
O=C(CCl)OCCCc1ccccc1 | -10.6% | 44.2% | 49.6% | -6.3% | 17% | 36%
CN(C)Cc1cc(N=Nc2ccc(Cl)cc2)ccc1O | 26.9% | 7.3% | 19.4% | 14.8% | 36.5% | 46.3%
CS/C(=C/c1ccc2ccccc2[n+]1C)N1CCN(C)CC1 | -3.3% | -1.25% | -8.15% | -12.9% | -3% | -0.2%
COC(=O)C1=CO[C@@H](C)[C@@H]2CN3CCc4c([nH]c5ccc(OC)cc45)[C@@H]3C[C@H]12 | 8.9% | -19.9% | -24.9% | -18.6% | -2.9% | -16.4%
Cc1c(CCCl)c(=O)n2c([nH]c3ccccc32)c1C#N | 56.5% | -56.5% | 18.6% | 5.2% | -52.1% | 62%
COC(=O)CC1CSCC1=O (stereo not drawn) | 7.5% | 22.1% | 5.95% | -12.5% | 12.6% | 11.2%
COc1cc(OC)c(NC(N)=O)cc1Cl | 2.3% | -35% | 3.55% | 9.75% | 5.75% | -15.8%
CCCCc1c(OC)cc(O)c2c1C(=O)c1[nH]c(C(=O)O)c(O)c(=O)c1C2=O | -16.6% | -19.3% | -13.9% | -11.7% | -10.9% | -5.75%
CC(=O)c1cc(Cl)ccc1OCC(O)CNc1ccc(Cl)cc1C(=O)c1ccccc1 (stereo not drawn) | 17.6% | 37.6% | 10.3% | 34% | -3.85% | 7.15%
NCC(O)CSc1ccccc1 (stereo not drawn) | -10.6% | 4.15% | -6.85% | -16.7% | -1.3% | -6.8%
O=C(CCc1cc(O)cc(O)c1)NCCc1cc(OCc2ccccc2)cc(OCc2ccccc2)c1 | 28.7% | 24.7% | 45% | 33.2% | 27.1% | -42.6%
O=[N+]([O-])c1ccc(OCCO)c([N+](=O)[O-])c1 | 6.75% | -5.85% | -22.4% | -11.5% | -0.15% | 10%
O=C(N/N=C/c1ccc(O)cc1)C1CCCO1 (stereo not drawn) | 2.9% | 26.5% | -1.35% | -64.2% | 2.95% | -9.45%
CC1=C(CCC#N)C(=O)C(CCC#N)C(C)(C)C1 (stereo not drawn) | 0.15% | -8.65% | -16.6% | -29.6% | -2.75% | -7.9%
C/C(C=C(C#N)C#N)=C\c1ccccc1 | 25.3% | 11.3% | -5.7% | 14.2% | 36.9% | 17.6%
CCCCCC/C=N/Nc1ccc([N+](=O)[O-])cc1[N+](=O)[O-] | 1.65% | -18.9% | -11.2% | -48.2% | -6.95% | -4.9%
CCOC(CN=Cc1cccc2ccccc12)OCC | -26.4% | -1.4% | -11.8% | 46.7% | -3.55% | 18.6%
Cc1cc2c(c3c1c(=O)c1ccccc1n3C)C=CC(C)(C)O2 | -5.05% | -0.2% | 9.95% | 3.35% | 14.4% | -8.9%
CC(O)CCC(C)(C)[N+](=O)[O-] (stereo not drawn) | 3.15% | -6.85% | 0.1% | 10.8% | 0.25% | -0.9%
